Results as given in PubChem BioAssay (NCI).
The panel holds about 83,000 compounds, 20% with a hit somewhere; the sample as a whole holds those more often.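 Treatment: one concentration, 48 hours, 96-well format. Scoring: percent growth, with anything below 10 considered active.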 Active and inactive are the calls of the source.

Columns and labels:
Test in all cases: NCI-60 one-dose screen, 48 h (100 = growth as untreated, 0 = no growth, -100 = all killed)
Conditions in all cases: 10 µM unless noted
DU-145 prostate = tested on: DU-145 prostate
K-562 leukemia = tested on: K-562 leukemia
MALME-3M melanoma = tested on: MALME-3M melanoma
MDA-MB-231 breast = tested on: MDA-MB-231 breast
RXF 393 renal = tested on: RXF 393 renal
SF-268 CNS = tested on: SF-268 CNS
SF-295 CNS = tested on: SF-295 CNS
SF-539 CNS = tested on: SF-539 CNS
UACC-257 melanoma = tested on: UACC-257 melanoma
M14 melanoma = tested on: M14 melanoma
HCT-15 colon = tested on: HCT-15 colon
HT29 colon = tested on: HT29 colon
SNB-19 CNS = tested on: SNB-19 CNS
U251 CNS = tested on: U251 CNS
PC-3 prostate = tested on: PC-3 prostate
SK-MEL-5 melanoma = tested on: SK-MEL-5 melanoma
UACC-62 melanoma = tested on: UACC-62 melanoma
LOX IMVI melanoma = tested on: LOX IMVI melanoma
SK-MEL-28 melanoma = tested on: SK-MEL-28 melanoma

Measured: growth

O=C1Nc2ccccc2/C1=C/c1cccn1CCCCCCn1c2ccccc2c(=O)c2ccccc21
inactive: DU-145 prostate 94% | K-562 leukemia 66.6% | MALME-3M melanoma 90.7% | MDA-MB-231 breast 75.4% | RXF 393 renal 99.2% | SF-268 CNS 87% | SF-295 CNS 97.2% | SF-539 CNS 100% | UACC-257 melanoma 110% | M14 melanoma 78.2% | HCT-15 colon 23% | HT29 colon 92.9% | SNB-19 CNS 97.1% | U251 CNS 92.4% | PC-3 prostate 40.1% | SK-MEL-5 melanoma 34.7% | UACC-62 melanoma 50.3% | LOX IMVI melanoma 91.2% | SK-MEL-28 melanoma 111%

O=C1C=CC2(O)OC(c3ccccc3)CC(=O)C2=C1O (centres undefined)
inactive: DU-145 prostate 15.7% | K-562 leukemia 72.6% | MALME-3M melanoma 95.7% | MDA-MB-231 breast 73.2% | RXF 393 renal 94% | SF-268 CNS 40.4% | SF-295 CNS 107% | SF-539 CNS 86.1% | UACC-257 melanoma 87.9% | M14 melanoma 90.3% | HCT-15 colon 64.9% | HT29 colon 108% | SNB-19 CNS 87.8% | U251 CNS 74.9% | PC-3 prostate 79.7% | SK-MEL-5 melanoma 89.8% | UACC-62 melanoma 80.7% | LOX IMVI melanoma 77% | SK-MEL-28 melanoma 95.7%

COc1ccc(Nc2nc(Nc3cc(C)[nH]n3)c3cc(OC)c(OC)cc3n2)cc1
active: DU-145 prostate -86.2% [20 µM] | K-562 leukemia -10.8% [20 µM] | MALME-3M melanoma -97.7% [20 µM] | MDA-MB-231 breast -94.2% [20 µM] | RXF 393 renal -94.4% [20 µM] | SF-268 CNS -66.8% [20 µM] | SF-295 CNS -94.2% [20 µM] | SF-539 CNS -97.2% [20 µM] | UACC-257 melanoma -76.8% [20 µM] | M14 melanoma -75.6% [20 µM] | HCT-15 colon -83.1% [20 µM] | HT29 colon -61.2% [20 µM] | SNB-19 CNS -99.2% [20 µM] | U251 CNS -69.8% [20 µM] | PC-3 prostate -80.7% [20 µM] | SK-MEL-5 melanoma -84.7% [20 µM] | UACC-62 melanoma -98.9% [20 µM] | LOX IMVI melanoma -92.6% [20 µM] | SK-MEL-28 melanoma -95.9% [20 µM]

COc1cc2ncnc(Nc3ccc(S(=O)(=O)Nc4cc(C)on4)cc3)c2cc1OCCCN1CCOCC1
inactive: DU-145 prostate 108% | K-562 leukemia 102% | MALME-3M melanoma 95.3% | MDA-MB-231 breast 105% | RXF 393 renal 102% | SF-268 CNS 98.1% | SF-295 CNS 97.7% | SF-539 CNS 99.4% | UACC-257 melanoma 99.8% | M14 melanoma 105% | HCT-15 colon 105% | HT29 colon 101% | SNB-19 CNS 101% | U251 CNS 95.2% | PC-3 prostate 103% | SK-MEL-5 melanoma 97.1% | UACC-62 melanoma 104% | LOX IMVI melanoma 96.4% | SK-MEL-28 melanoma 115%

CCCc1cc(CCC)n2nc(N)nc2n1
inactive: DU-145 prostate 117% | K-562 leukemia 121% | MALME-3M melanoma 116% | MDA-MB-231 breast 125% | RXF 393 renal 102% | SF-268 CNS 110% | SF-295 CNS 96.4% | SF-539 CNS 112% | UACC-257 melanoma 118% | M14 melanoma 111% | HCT-15 colon 107% | HT29 colon 108% | SNB-19 CNS 113% | U251 CNS 110% | PC-3 prostate 96.9% | SK-MEL-5 melanoma 107% | UACC-62 melanoma 111% | LOX IMVI melanoma 105% | SK-MEL-28 melanoma 105%

CC(C)CCc1nc2ccc(NCc3ccc(OCCN4CCC(C)CC4)cc3)cc2[nH]1
inactive: DU-145 prostate 89.4% | K-562 leukemia 20.4% | MALME-3M melanoma 32% | MDA-MB-231 breast 59.8% | RXF 393 renal 61.6% | SF-268 CNS 79.9% | SF-295 CNS 90.4% | SF-539 CNS 58% | UACC-257 melanoma 96.3% | M14 melanoma 33.2% | HCT-15 colon 67.4% | HT29 colon 40.3% | SNB-19 CNS 88.6% | U251 CNS 71.6% | PC-3 prostate 61.4% | SK-MEL-5 melanoma 84.9% | UACC-62 melanoma 82.5% | LOX IMVI melanoma 59.6% | SK-MEL-28 melanoma 75.7%

Nc1c(C(=O)c2ccc(Cl)cc2)sc(Nc2ccccc2)c1-c1nc2ccccc2s1
active: SF-295 CNS -24.4% | U251 CNS 4.94% | UACC-62 melanoma 7.88%
inactive: DU-145 prostate 25.5% | K-562 leukemia 55.2% | MALME-3M melanoma 20.7% | MDA-MB-231 breast 18.8% | RXF 393 renal 72.8% | SF-268 CNS 45.5% | SF-539 CNS 43.2% | UACC-257 melanoma 58.8% | M14 melanoma 30.6% | HCT-15 colon 39.7% | HT29 colon 17.9% | SNB-19 CNS 62.1% | PC-3 prostate 10.3% | SK-MEL-5 melanoma 55.1% | LOX IMVI melanoma 17.8% | SK-MEL-28 melanoma 42.6%

Cn1cc(-c2csc(-c3cn(CCO)c4ccc(F)cc34)n2)c2cccnc21
inactive: DU-145 prostate 95.4% | K-562 leukemia 18.1% | MALME-3M melanoma 72.8% | MDA-MB-231 breast 57.9% | RXF 393 renal 69.7% | SF-268 CNS 77.6% | SF-295 CNS 52.3% | SF-539 CNS 69.9% | UACC-257 melanoma 77.4% | M14 melanoma 35.7% | HCT-15 colon 41.5% | HT29 colon 18.2% | SNB-19 CNS 69.6% | U251 CNS 49.3% | PC-3 prostate 44.6% | SK-MEL-5 melanoma 62.9% | UACC-62 melanoma 52.4% | LOX IMVI melanoma 44.8% | SK-MEL-28 melanoma 74.4%

O=c1c(/C=C/c2c(O)ccc3ccccc23)nnc2sc(-c3cccc([N+](=O)[O-])c3)nn12
inactive: DU-145 prostate 44.1% | K-562 leukemia 50.9% | MALME-3M melanoma 72.9% | MDA-MB-231 breast 30.8% | RXF 393 renal 74.5% | SF-268 CNS 40.4% | SF-295 CNS 43.8% | SF-539 CNS 53.2% | UACC-257 melanoma 54.6% | M14 melanoma 52.3% | HCT-15 colon 29.1% | HT29 colon 88.8% | SNB-19 CNS 50% | PC-3 prostate 52.7% | SK-MEL-5 melanoma 65.2% | UACC-62 melanoma 32.5% | LOX IMVI melanoma 33.7% | SK-MEL-28 melanoma 54.1%
active: U251 CNS 0.449%

O=C(CNc1ncco1)Nc1ccc(S(=O)(=O)c2ccc(NC(=O)CNc3ncco3)cc2)cc1
active: K-562 leukemia -6% | MALME-3M melanoma -38.8% | RXF 393 renal -38.6% | SF-539 CNS -15.4% | M14 melanoma -28.8% | HCT-15 colon -49.6% | HT29 colon -93.2% | U251 CNS -92.1% | SK-MEL-5 melanoma -60.4% | UACC-62 melanoma -19.9% | LOX IMVI melanoma -81.8%
inactive: DU-145 prostate 115% | MDA-MB-231 breast 14.6% | SF-268 CNS 99.1% | SF-295 CNS 49.7% | UACC-257 melanoma 10.3% | SNB-19 CNS 19.7% | PC-3 prostate 40.1% | SK-MEL-28 melanoma 58.1%

NC(=N\N=C/c1ccc(Cl)cc1Cl)/C(N)=N\N=C/c1ccc(Cl)cc1Cl
inactive: DU-145 prostate 90.6% | K-562 leukemia 80.6% | MALME-3M melanoma 88.3% | MDA-MB-231 breast 71.1% | RXF 393 renal 83.6% | SF-268 CNS 89.7% | SF-295 CNS 60% | SF-539 CNS 43.5% | UACC-257 melanoma 118% | M14 melanoma 105% | HCT-15 colon 82.9% | HT29 colon 52.5% | SNB-19 CNS 69.8% | U251 CNS 36.2% | PC-3 prostate 89.2% | SK-MEL-5 melanoma 108% | UACC-62 melanoma 94.9% | LOX IMVI melanoma 74% | SK-MEL-28 melanoma 110%

CC(=O)O[C@H]1CC[C@@]2(C)C(=CC[C@@H]3[C@@H]2CC[C@]2(C)C(Cl)=C(c4nc5ccc(Cl)cn5c4NC(C)(C)C)C[C@@H]32)C1
inactive: DU-145 prostate 95.8% | K-562 leukemia 85.4% | MALME-3M melanoma 66.7% | MDA-MB-231 breast 87.5% | RXF 393 renal 90.1% | SF-268 CNS 101% | SF-295 CNS 93.2% | SF-539 CNS 97.6% | UACC-257 melanoma 98.9% | M14 melanoma 93.1% | HCT-15 colon 100% | HT29 colon 102% | SNB-19 CNS 85.1% | U251 CNS 88.5% | PC-3 prostate 82.9% | UACC-62 melanoma 73.6% | LOX IMVI melanoma 89.8% | SK-MEL-28 melanoma 94.4%

C=C(C)[C@@H]1CC[C@]2(COC(=O)c3cccnc3)CC[C@]3(C)[C@H](CC[C@@H]4[C@@]5(C)CCCN(C(=O)c6cccnc6)C(C)(C)[C@@H]5CC[C@]43C)[C@@H]12
active: SK-MEL-5 melanoma 2.5%
inactive: DU-145 prostate 44% | K-562 leukemia 13.7% | MALME-3M melanoma 69.1% | MDA-MB-231 breast 52.7% | RXF 393 renal 56.1% | SF-268 CNS 45.5% | SF-295 CNS 40.9% | SF-539 CNS 46.4% | UACC-257 melanoma 19.9% | M14 melanoma 41.5% | HCT-15 colon 24.9% | HT29 colon 32.3% | SNB-19 CNS 47.1% | U251 CNS 25.6% | PC-3 prostate 14.6% | UACC-62 melanoma 28.4% | LOX IMVI melanoma 21.3% | SK-MEL-28 melanoma 51.3%

C#Cc1ccc(NC(=O)Cc2ccc(/C=C/C(=O)c3nccn3C)cc2)cc1
active: HT29 colon 6.76%
inactive: DU-145 prostate 12.6% | K-562 leukemia 18.2% | MALME-3M melanoma 95.7% | MDA-MB-231 breast 54.4% | RXF 393 renal 21.8% | SF-268 CNS 38% | SF-295 CNS 77% | SF-539 CNS 26.3% | UACC-257 melanoma 103% | M14 melanoma 98.6% | HCT-15 colon 23% | SNB-19 CNS 39.3% | U251 CNS 15.1% | PC-3 prostate 39.6% | UACC-62 melanoma 72.9% | LOX IMVI melanoma 24.1% | SK-MEL-28 melanoma 107%
